Sampled rows, rich in hits. Any-hit rate of the full collection: about 3.6%.
SKOV3 invasion: Primary qHTS assay for Inhibitors of ovarian cancer metastasis using an organotypic tumor microenvironment (TME) model; SKOV3ip1-GFP adhesion/invasion on 3D omental model, fluorescence; Potency, µM (doses to about 45.8 µM), most hits filed as inhibitors; actives 0.1% (n = 46,000); also: nearly all actives have a fitted effect of over 65% in size
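qHTS, 4-pt dose (0.36-46 umol/L); SKOV3ip1-GFP, 1,200 cells/well, no FBS; primary omental fibroblast/mesothelial co-culture 48 h pre-grown; 2 h RT + 16 h 37 C; PBS wash, 4% PFA; GFP count 488/509 nm.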
GALC G270D up: A Novel Cell-Based Assay to Identify Small Molecules for B -Galactocerebrosidase; P54803; 145M-Twi-hGALC-G270D cells, HMU-beta-Gal fluorescence, 48 h; Potency, µM (titrated, usually from 57.5 µM), hits mostly activators; actives 0.1% (n = 45,000); AID 1159614, 2016; also: nearly all actives have a fitted effect of over 65% in size
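qHTS, 1536-well; 145M-Twi-hGALC-G270D cells (WT line also made) in DMEM/F12 + 10% FBS; compound incubation on live cells; HMU-β-gal 0.1 mM final, pH 5.2, NaTC; carbonate stop; fluorescence increase = enhanced residual activity.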
S16 viability: Cell viability qHTS assay in S16 Pmp22-F2sN cells | S16 Pmp22-F2sN Schwann cells viability, CellTiter-Glo, 24 h | Potency, µM (series often up to 57.5 µM), usual class: cytotoxic | actives 0.48% (n = 43,000) | AID 1508642, 2021; also: nearly all actives have a fitted effect of over 65% in size
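S16 Pmp22-F2sN Schwann cells (500-1,000/well) in phenol-red-free DMEM with 10% FBS received 23 nL compound by pin tool for 24 h at 37 °C. Viability was then read as CellTiter-Glo luminescence after 15 min at room temperature.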
NTMT1 inhibitor: Primary qHTS for Inhibitors of N-terminal methyltransferase 1 (NTMT1): MTaseGlo Assay. N-terminal Xaa-Pro-Lys N-methyltransferase 1 (Homo sapiens), Q9BV86. NTMT1 MTase-Glo SAH luminescence, purified enzyme. Potency, µM (doses to about 114 µM), most hits filed as inhibitors. actives 2.5% (n = 59,000). AID 1645870, 2021; also: nearly all actives have a fitted effect of over 65% in size
Target sequence (Q9BV86 whole entry, looked up): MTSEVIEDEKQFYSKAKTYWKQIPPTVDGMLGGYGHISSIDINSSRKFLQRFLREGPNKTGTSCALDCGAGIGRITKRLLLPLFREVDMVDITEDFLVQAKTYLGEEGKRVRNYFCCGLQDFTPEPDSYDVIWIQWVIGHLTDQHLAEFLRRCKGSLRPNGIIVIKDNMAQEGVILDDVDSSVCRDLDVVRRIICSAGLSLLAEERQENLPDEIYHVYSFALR
pS6 MEF inh: Acumen qHTS Assay for Inhibitors of the mTORC1 Signaling Pathway in MEF (Tsc2-/-, p53-/-) Cells: Sytravon; Potency, µM (doses to about 38.3 µM), hits mostly inhibitors; Tsc2-/- p53-/- MEF, phospho-rpS6 immunofluorescence/PI, 24 h; actives 0.78% (n = 44,000); AID 493208, 2011; also: nearly all actives have a fitted effect of over 50% in size
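Readout is phospho-S6 Alexa 488 signal normalized to PI per well, reported as % active cells with thresholds set from rapamycin (7.5 nM) and DMSO controls. Cells: Tsc2-/-, p53-/- MEFs, 24 hrs compound at 37 C; PI cell number serves as viability.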
PMP22 txn: Cell-based coincidence reporter assay to measure PMP22 gene transcription in S16 Pmp22-F2sN cells - Primary screen | S16 Pmp22-F2sN Schwann cells (luciferase reporters placed in the Pmp22 gene), FLuc/NLuc coincidence luminescence, 24 h | Potency, µM (series often up to 57.5 µM), most hits filed as inhibitors | actives 2% (n = 43,000); active = clear falling dose curves in both reporters; inconclusive = both reporters move, but less clearly or upward; inactive = either reporter flat; the % is the NLuc reporter signal
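Rat S16 Pmp22-F2sN cells, 500-1,000/well in phenol red-free DMEM + 10% FBS, compound-treated 24 h (37C, 5% CO2). Luminescence: FLuc read, Stop&Glo added, NLuc read.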
Of the large screens only hits and unclear results are named; the others gave an inactive call; ! = repeats disagree. Unless noted, calls follow the shape of the dose curve; as a rule, active = well fitted curve in the direction sought with a large enough effect; inconclusive = small, poorly fitted or top-dose-only effect, or another doubt; inactive = no such curve, though single readings can be large; an effect the other way counts as inactive or inconclusive.

CCC(C=C[C@@H]1OC(=O)C=C[C@H]1C)=C[C@H](C)CC=CC(C)=C[C@@H](C)C(=O)[C@@H](C)[C@H](O)[C@@H](C)CC(C)=CC(=O)O	NTMT1 inhibitor 1µM (no result: GALC G270D up, S16 viability, pS6 MEF inh, PMP22 txn)
COc1ccccc1Cn1cc(C(=O)c2ccc(Cl)cc2)c(=O)c2cc3c(cc21)OCCO3	NTMT1 inhibitor inconclusive, PMP22 txn inconclusive
CCOc1ccc(-c2nonc2NC(=O)c2oc3ccc(Br)cc3c2C)cc1	PMP22 txn inconclusive
CCN(CC)C(=O)C1CN2CCc3cc(OC)c(OC)cc3C2CC1OC(C)=O (stereo not given)	none (no result: SKOV3 invasion, S16 viability, pS6 MEF inh, PMP22 txn)
CCOc1ccc(S(=O)(=O)NCC(c2ccco2)S(=O)(=O)c2ccc(C)cc2)cc1 (stereo not given)	PMP22 txn inconclusive
Cc1ccc(CN2C(=O)c3ccccc3Sc3ccc(C(=O)NCCCN4CCOCC4)cc32)cc1	NTMT1 inhibitor inconclusive, pS6 MEF inh 12µM, PMP22 txn inconclusive
CCN1CCN(c2cc(C)c3cc(NC(=O)c4cccc(Cl)c4)ccc3n2)CC1	S16 viability inconclusive, pS6 MEF inh 12µM, PMP22 txn inconclusive
CN1CCN(C(=O)c2ccc3cc(CCNc4ncnc5ccc(C#N)cc45)ccc3c2)CC1	none (no result: SKOV3 invasion, GALC G270D up, S16 viability, pS6 MEF inh, PMP22 txn)
O=S(=O)(NCC(c1ccco1)S(=O)(=O)c1cccs1)c1ccccc1 (stereo not given)	S16 viability 32µM, PMP22 txn inconclusive
O=C(c1ccco1)N1CCNCC1	none (no result: SKOV3 invasion, S16 viability, pS6 MEF inh, PMP22 txn)
COc1ccc(F)cc1S(=O)(=O)NCC(c1ccco1)S(=O)(=O)c1cccs1 (stereo not given)	S16 viability 13µM, PMP22 txn 9.5µM
CN1C(=O)N(c2cc(Cl)cc(Cl)c2)C(=O)[C@]12CN(Cc1cc(C(=O)O)cs1)C[C@H]2c1ccc(C#N)cc1	none (no result: SKOV3 invasion, GALC G270D up, S16 viability, pS6 MEF inh, PMP22 txn)
Cc1cc2c(s1)c1cnn(Cc3cccc(C(F)(F)F)c3)c(=O)c1n2C	none (no result: SKOV3 invasion, GALC G270D up, S16 viability, pS6 MEF inh, PMP22 txn)
Cc1ccc(NS(=O)(=O)c2ccc3c(c2)[C@H]2C=CC[C@H]2[C@@H](c2ccc(F)cc2)N3)cc1C	none
COc1ccc(O)c(-c2nc3ccccc3c(=O)n2Cc2ccccc2)c1	none (no result: SKOV3 invasion, GALC G270D up, S16 viability, pS6 MEF inh, PMP22 txn)
c1cncc(CNc2ncnc3ccc(-c4ccco4)cc23)c1	none (no result: SKOV3 invasion, GALC G270D up, S16 viability, pS6 MEF inh, PMP22 txn)
COc1ccccc1Cn1cc(C(=O)c2ccc(Cl)cc2)c(=O)c2ccccc21	SKOV3 invasion inconclusive, S16 viability inconclusive, NTMT1 inhibitor inconclusive, pS6 MEF inh 3.3µM, PMP22 txn inconclusive
COCCCNC(=O)c1cnn(-c2ccccc2Cl)c1C1CCN(C(=O)OC(C)(C)C)CC1	NTMT1 inhibitor 89µM
CCOc1ccc(NC(=O)CN(C)S(=O)(=O)c2ccc3[nH]c4c(c3c2)CCCC4)cc1	S16 viability inconclusive, NTMT1 inhibitor inconclusive, PMP22 txn 17µM
CC(=O)OC1CC2(C)C(CCC(C)C23Cc2c(O)cc4c(c2O3)CNC4=O)C(C)(C)C1O (stereo not given)	none (no result: SKOV3 invasion, GALC G270D up, S16 viability, pS6 MEF inh, PMP22 txn)
COc1cc(C(=O)Nc2nc(-c3ccccc3)cs2)ccc1NS(=O)(=O)c1ccc(C)cc1	none (no result: SKOV3 invasion, GALC G270D up, S16 viability, pS6 MEF inh, PMP22 txn)
O=C(CCCCCCC(=O)Nc1ccc([C@H]2O[C@@H](CSc3nc(-c4ccccc4)c(-c4ccccc4)o3)C[C@@H](c3ccc(CO)cc3)O2)cc1)NO	NTMT1 inhibitor 43µM! (no result: GALC G270D up, S16 viability, pS6 MEF inh, PMP22 txn)
COc1ccc(OCC(=O)Nc2ccc(-c3nc4cc(C)c(C)cc4o3)cc2)cc1	none
O=S(=O)(NCC(c1cccs1)S(=O)(=O)c1ccccc1)c1ccccc1 (stereo not given)	S16 viability 10µM, pS6 MEF inh inconclusive, PMP22 txn 15µM
Cc1ccc(C)c(S(=O)(=O)NCC(c2ccco2)S(=O)(=O)c2ccc(F)cc2)c1 (stereo not given)	pS6 MEF inh 7.4µM
Oc1ccc(NCc2ccccc2OCc2ccccc2)cc1	S16 viability 20µM, NTMT1 inhibitor inconclusive, pS6 MEF inh inconclusive, PMP22 txn 7.3µM
Oc1ccc(NCc2ccccc2OCc2ccc(Cl)cc2)cc1	S16 viability 20µM, NTMT1 inhibitor inconclusive, pS6 MEF inh inconclusive, PMP22 txn inconclusive
COc1ccc(CCN2CCC(CNC(=O)c3cnn(-c4cccc(Cl)c4)c3C3CCN(C(=O)OC(C)(C)C)CC3)CC2)cc1	SKOV3 invasion inconclusive, S16 viability inconclusive, NTMT1 inhibitor 79µM, pS6 MEF inh inconclusive, PMP22 txn inconclusive
COc1ccccc1-c1cccc(-c2c(O)c3cc(C#N)c(Cl)cc3[nH]c2=O)c1	none (no result: GALC G270D up, S16 viability, pS6 MEF inh, PMP22 txn)
COc1ccc(CCNC(=O)CCc2c(C)nc3cc(-c4cccc(F)c4)nn3c2C)cc1OC	NTMT1 inhibitor 89µM
CC(=O)O[C@@H]1[C@H](OC(C)=O)C[C@@]2(C)C(CC[C@@H](C)[C@]23Cc2c(O)cc4c(c2O3)CN([C@@H](CCC(=O)O)C(=O)O)C4=O)C1(C)C (stereo not given in full)	none (no result: SKOV3 invasion, GALC G270D up, S16 viability, pS6 MEF inh, PMP22 txn)
OC1(CN2CCC(COc3noc4cccc(O[C@@H]5CCOC5)c34)CC2)CCOCC1	none (no result: SKOV3 invasion, GALC G270D up, S16 viability, pS6 MEF inh, PMP22 txn)
CCCCC(CC)CN=C(N)NC(N)=NCCCCCCN=C(N)NC(N)=NCC(CC)CCCC (stereo not given)	NTMT1 inhibitor 3.2µM (no result: SKOV3 invasion, S16 viability, pS6 MEF inh, PMP22 txn)
